Reference: PubChem BioAssay AID686978 (National Center for Advancing Translational Sciences (NCATS), 2013)
Screen size: about 420,000 compounds; about 64,000 (15%) were called active. Roughly 27% stayed inconclusive and do not appear here. Calls follow the shape of the dose curve; as a rule, active = well fitted inhibition curve with a large enough effect; inconclusive = small, poorly fitted or top-dose-only effect; inactive = flat fitted curve, though single readings scatter. Not all results are given here. Where a call stands in place of a potency, no number is given.

Assay: qHTS for Inhibitors of human tyrosyl-DNA phosphodiesterase 1 (TDP1): qHTS in cells in absence of CPT; also: nearly all actives have a fitted effect of over 55% in size
Settings: DT40 Tdp1-/- hTDP1 cells, no CPT, ATP luminescence, 48 h; activity change, negative = growth inhibition: at 46.2 µM (top of the series)
In short: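 Compound effects on proliferation are scored in DT40 Tdp1-/-;hTDP1 cells in the absence of CPT. ATP levels (CellTiter-Glo luminescence) are recorded after a ≥48 hr, 37 °C incubation.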
Potency is read from the fitted curve at half-maximal effect.

| Compound | Potency |
| --- | --- |
| CCOc1ccccc1NC(=O)CCc1nnc2ccc(NCc3ccco3)nn12 | inactive |
| CCC1(C)Cc2c(sc3[nH]c(=S)n(Cc4ccccc4)c(=O)c23)CO1 (stereo not drawn) | 18.4 µM (active) |
| Cc1csc(=O)n1CCC(=O)OCC(=O)NNC(=O)c1ccc(Br)cc1 | inactive |
| CCn1cc(C(=O)N[C@@H](C)C(=O)NCCO)c(=O)c2cc3c(cc21)OCO3 | inactive |
| COC(=O)c1ccc2nc(-c3ccc(F)cc3)c(Cc3ccc(C)cc3)n2c1 | inactive |
| COC(=O)C1(CCSC)NC(c2ccc(OC)cc2OC)C2C(=O)N(c3cccc(C(C)=O)c3)C(=O)C21 (stereo not drawn) | inactive |
| COc1ccc(-c2noc(CCC(=O)N3CCN(c4cccc(C)c4)CC3)n2)cc1 | 13 µM (active) |
| CCCCCCCCCCCC(=O)O[C@H](CC(=O)O)C[N+](C)(C)C | inactive |
| Cc1ccnc(SCCn2c(Br)nc3c2c(=O)[nH]c(=O)n3C)n1 | inactive |
| CN1c2ccc(C=O)c3c(C=O)ccc(c23)N(C)C1(C)C | 7.31 µM (active) |
| C=CCNC(=O)c1ccc(C)c(Br)c1 | inactive |
| CCCCCCCCCCCCCCCC(=O)OC/C=C(C)/C=C/C=C(C)/C=C/C1=C(C)CCCC1(C)C | inactive |
| O=C(CSc1ccccc1)Nc1ccc(C(=O)Nc2cccc(O)c2)cc1 | inactive |
| CN1CCCc2cc(C#N)c(=O)[nH]c21 | inactive |
| CC1CCCCN1C(=O)Cn1c(=O)oc2cc(S(=O)(=O)N3CCCCC3)ccc21 (stereo not drawn) | inactive |
| O=C(CN1C(=O)NC2(CCCCCC2)C1=O)NC1CC1 | inactive |
| COc1ccc(CC(=O)Nc2nc3n(n2)C(c2ccccc2)CC(=O)N3)cc1OC (stereo not drawn) | inactive |
| O=C(CSC1=Nc2ccccc2C2=NC(c3ccccc3)C(=O)N12)NCC1CCCO1 (stereo not drawn) | inactive |
| CCC(=O)Nc1sc(C(=O)Nc2ccccc2)c(C)c1C(=O)OC | inactive |
| CN(C(=O)CCN1C(=O)/C(=C/c2ccccc2F)SC1=S)C1CCS(=O)(=O)C1 (stereo not drawn) | 23.1 µM (active) |
| COc1cc(NS(=O)(=O)c2ccc(NC(=O)CN3C(=O)c4ccccc4C3=O)cc2)ncn1 | inactive |

| Compound | Potency |
| --- | --- |
| O=C(CC1SCCNC1=O)Nc1ccc(Cl)cc1 (stereo not drawn) | inactive |
| CC(C)Cn1cc(-c2cncc3nccn23)cn1 | inactive |
| Cc1ccc(C(=O)NCC(=O)O)s1 | inactive |
| O=C(c1ccco1)N1CCN(C(=S)Nc2cc(F)cc(F)c2)CC1 | inactive |
| C=CC[C@H](CC(=O)NCCO)C(=O)N[C@@H](COC(=O)[C@@H](CC=C)Cc1ccc(F)cc1)Cc1c[nH]c2ccccc12 | 23.1 µM (active) |
| CN(C)C(=O)c1cccc(-c2cnc3sc(NCc4ccc5c(c4)OCO5)nn23)c1 | 13 µM (active) |
| COc1cc2[nH]c(=S)n(Cc3ccc(C)o3)c(=O)c2cc1OC | inactive |
| COc1ccc(C2NC(=O)c3ccccc3N2)cc1 (stereo not drawn) | inactive |
| CCOC(=O)N1CCN(C(=S)Nc2ccc(C)cc2C)CC1 | inactive |
| Cc1ccc(C(=O)COC(=O)CCN2C(=O)C3C4CC(C(Br)C4Br)C3C2=O)cc1 (stereo not drawn) | inactive |
| CCOc1[nH]n(-c2ccc(Cl)cc2)c(=O)c1C=Nc1ccc(O)cc1 | 5.17 µM (active) |
| O=C(NCc1ccccc1Cl)C(=O)NCC1CCCN1S(=O)(=O)c1cccs1 (stereo not drawn) | inactive |
| Cc1cc(C)c(NC(=O)CN2CCCCCC2)c(C)c1 | inactive |
| C/C(=N\NC(=S)NCc1ccccc1)c1ccc(Cl)cc1 | 18.4 µM (active) |
| O=C(O)C1C2CC2CN1C(=O)c1ccc(Cl)cc1Cl (stereo not drawn) | inactive |
| CCCCn1c(N)c(N(Cc2ccccc2OC)C(=O)COc2cc(C)ccc2Cl)c(=O)[nH]c1=O | inactive |
| COc1ccc(C)cc1-n1nnnc1SCc1nc2ccccc2c(=O)[nH]1 | 9.2 µM (active) |
| CC(=O)N(CN1C(=O)C2C3C=CC(C3)C2C1=O)c1cccc(Cl)c1 (stereo not drawn) | inactive |
| Cc1c(C(=O)CN2CCOCC2)[nH]c2ccccc12 | inactive |
| COc1ccccc1-c1cc2nc(C)c(CCC(=O)NC3CCCCC3)c(C)n2n1 | inactive |
| COC(=O)c1cc2nc(-c3ccccc3)cc(C(F)(F)F)n2n1 | inactive |

| Compound | Potency |
| --- | --- |
| COc1ccc(CCNC(=O)CCCCCNC(=O)N2CCn3c2nc2ccccc23)cc1OC | inactive |
| COc1ccc(CC(=O)NCc2nnc(SCC(=O)Nc3ncc(C)s3)n2C)cc1 | 16.4 µM (active) |
| O=C(NNC(=S)Nc1ccc(Br)cc1Cl)c1ccco1 | inactive |
| COc1ccc(-c2[nH][nH]c(=O)c2NC(=O)c2ccc([N+](=O)[O-])cc2)cc1 | inactive |
| O=C(COC(=O)/C=C/c1cccc(Cl)c1)NCc1cccs1 | inactive |
| CCCCCCn1c(CN2CCCCC2)nc2c1c(=O)n(C)c(=O)n2C | 20.6 µM (active) |
| CCC(C(=O)NC(C)(C)C)n1c(-c2ccccc2)nc2ccccc21 (stereo not drawn) | 18.4 µM (active) |
| O=C(NCc1ccc(F)cc1)C(c1ccccc1)N(C(=O)c1csnn1)C1CC1 (stereo not drawn) | inactive |
| O=C(COC(=O)c1cccs1)NCc1cccs1 | inactive |
| Cc1ccccc1CN1CCN(CC(=O)NCc2ccccn2)C1=O | inactive |
| Cc1ccc(-c2ccnc(-n3ncc(C(=O)N(C)Cc4cccc5ncccc45)c3C3CC3)n2)o1 | inactive |
| O=C(O)c1cccnc1Sc1ncnc2sc3c(c12)CCC3 | inactive |
| Cc1ccc(NC(=O)C(=O)NCC(c2cccnc2)N2CCOCC2)cc1 (stereo not drawn) | inactive |
| O=C1CCC/C=C\C[C@@H](CC(=O)N(CCO)Cc2ccccc2)C(=O)NCCO1 | inactive |
| CC(C)n1c(C(O)c2ccccc2)nc2ccccc21 (stereo not drawn) | inactive |
| Cc1cccc(C)c1NC(=O)CNC(=O)c1c(C)nn(-c2ccccc2)c1C | inactive |
| O=C(NC1CC1)C1CCCN(C(=O)NC2CCCCC2)C1 (stereo not drawn) | inactive |
| Cc1ccnc(NS(=O)(=O)c2ccc(NC(=O)c3ccc(S(=O)(=O)N(C)C)cc3)cc2)n1 | inactive |
| CCCCCCSc1ccc([C@@H]2[C@@H]3C(=O)N(CC)C(=O)[C@@H]3[C@]3(C(=O)OC)CCCCN23)cc1OC | 25.9 µM (active) |
| Cc1ccc(NC(=S)N2CCN(c3ncccn3)CC2)cc1C | inactive |
| Cc1ccc(CNC(=O)CN2CCN(Cc3ccc(Cl)cc3)C2=O)cc1 | inactive |
